Wnt bcat act: activators of Wnt/beta-catenin signaling; activation, % at 9.35 µM; Wnt/beta-catenin reporter cell assay, activator, plate reader; AID 743398; actives 1.2% (n = 300,000); in the data active means activation above about 30%, passing the limit was not always enough; inconclusive means no clear call, values can overlap the other calls;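 further: 0% = neutral control wells and 100% = positive control wells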
MITF TRPM1 HTS: increases MITF-driven TRPM1 promoter luciferase signal; actives 0.75% (n = 300,000); activation, % at 12.5 µM; AID 588334; SK-MEL-5 TRPM1-promoter luciferase, 24 h; % of positive control, neutral wells = 0;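 active means mean activation of at least 80% with every replicate also reaching 80%; inconclusive means mean reaches 80% but some replicate falls short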;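 further: 0% = neutral control wells and 100% = parthenolide positive control wells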
Vif imaging: blocks HIV Vif function. HEK293T cells, Vif self-association by quenched fluorescence, imaging, 24 h. inhibition, % at 7.49 µM. actives 0.35% (n = 340,000); in the data active means inhibition above about 50%, passing the limit was not always enough; inconclusive means no clear call, values can overlap the other calls; inactive means below about 31%
Glyco luc inh: blocks N-linked glycosylation in D54 reporter cells. D54 ERlucT glycosylation luciferase reporter, 24 h; percent of 100 nM tunicamycin response. reporter increase, % at 12.5 µM. actives 0.23% (n = 360,000);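 active means mean luciferase reporter signal, scaled so untreated is 0 and the glycosylation-blocking control 100, at or above a set limit in every replicate; inconclusive means mean reaches the limit but not every replicate does; inactive means mean below the limit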;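 further: luciferase carries N-glycosylation sites so blocking glycosylation raises the light; 0% = median of neutral control wells and 100% = median of 100 nM tunicamycin wells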
PvdQ inh: blocks Pseudomonas aeruginosa PvdQ acylase activity; inhibition, % at 10 µM; purified PvdQ acylase, fluorescence plate reader; actives 0.063% (n = 340,000); in the data active means inhibition above about 30%, passing the limit was not always enough; inconclusive means no clear call, values can overlap the other calls;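 further: 0% = vehicle neutral wells and 100% = reference inhibitor wells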
esBAF inh: blocks esBAF chromatin remodeling in mouse ES cells; Bmi1-luciferase knock-in reporter, 24 h; 100% = twice the neutral-well signal; reporter increase, % at 12.5 µM; actives 2% (n = 350,000); in the data active means activation above about 40%; inconclusive means no clear call, values can overlap the other calls;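 further: 0% = median of the plate's neutral control wells and 100% = double that signal; a rise in the Bmi1 reporter signal indicates esBAF inhibition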
The depositor's hits bear a star; ? = inconclusive; . = no result given. Hits are enriched below; roughly 2.9% of the tested compounds scored in any of these assays.

SMILES	Wnt bcat act	MITF TRPM1 HTS	Vif imaging	Glyco luc inh	PvdQ inh	esBAF inh
CCCCNC(=O)C1CC(c2cccc([N+](=O)[O-])c2)=NO1 (stereo unspecified)	38*	89*	.	-2	4	90*
Cc1ccc(NC(=O)Nc2ccc3c(c2)OCO3)cc1F	0	126*	12	-4	-10	.
CC(O)C(NS(=O)(=O)c1ccc(Cl)cc1)C(=O)OCC(=O)Nc1cccnc1Cl (stereo unspecified)	-1	1	1	3	12	.
C[C@H](CO)N1C[C@H](C)[C@@H](CN(C)C(=O)CN(C)C)Oc2cc(C#CC3CC3)ccc2S1(=O)=O	.	.	.	.	.	4
O=C(CSC1CCc2ccccc21)NNC(=O)Nc1ccc(Cl)cc1 (stereo unspecified)	38*	.	.	.	.	.
Cc1ccc(CNc2nc3ccccc3n2C)o1	9	.	-3	-1	-18	42*
C[C@H]1CN([C@@H](C)CO)C(=O)c2cc(C#CC3(O)CCCC3)cnc2O[C@H]1CN(C)C(=O)Cc1cccnc1	.	.	.	.	.	0
CN(C(=O)c1ccco1)c1nc(-c2ccccc2)cs1	19	130*	-2	-8	-4	44*
O=C(Nc1ccc(Br)cc1)Nc1ccccc1Cl	31*	82*	-11	-5	-30	?
COc1cccc(C(=O)Nc2cccc(NC(=O)c3ccccc3Cl)c2)c1	-3	.	2	-2	-4	17
COC(=O)NC(=C(Cl)Cl)S(=O)(=O)c1ccccc1	3	-30	12	51*	-12	12
COc1ccc(-c2n[nH]c(C)c2-c2cc(OC)ccc2O)cc1	-6	4	28	0	-11	-3
COc1ccc(NC(=O)Nc2ccc3c(c2)C(=O)N([C@H](C)CO)C[C@H](C)[C@H](CN(C)S(C)(=O)=O)OCCCC[C@H](C)O3)cc1	.	.	.	.	.	-6
O=C(Nc1nc2c(s1)CCc1ccccc1-2)c1ccco1	.	.	-26	10	-8	62*
Cc1cc2c(C)nc(-c3ccccc3)nc2o1	49*	77	16	-2	9	.
CCOC(=O)c1sc(=NC(=O)c2ccc(C)cc2)n(C)c1C	31*	32	-5	-3	-16	.
COC(=O)c1sc(NC(=O)c2ccc(C)o2)nc1C	26	49	-5	1	15	.
CCOC(=O)c1ccc(Nc2nc(C)cc(C)n2)cc1	18	46	2	2	-7	39
O=C(Oc1ccccc1)N1CCCCC1	2	.	5	0	.	-6
COc1ccc(NC(=O)C(=S)NC2CCCCC2)cc1	39*	69	-5	-3	-3	36
Cc1ccc(C(=O)Nc2nnc(NC(=S)Nc3ccccc3)s2)cc1	-1	49	-4	0	-10	56*
CCOC(=O)c1c(C)[nH]c(N=Nc2ccc(C)cc2)c1C	.	124*	-1	-5	-14	62*
C[C@@H]1CCCCO[C@@H](CN(C)Cc2ccc(Cl)c(Cl)c2)[C@H](C)CN([C@H](C)CO)C(=O)c2cc(NS(=O)(=O)c3ccccc3)ccc2O1	.	.	.	.	.	4
CC1OC1c1ccc(-c2ccc(C3OC3C)cc2)cc1 (stereo unspecified)	18	90*	3	0	5	77*
Oc1ccc(/C=N/NC(=S)NC2CC3CCC2C3)cc1 (stereo unspecified)	18	27	-2	-5	-23	47*
SMILES	Wnt bcat act	MITF TRPM1 HTS	Vif imaging	Glyco luc inh	PvdQ inh	esBAF inh
CNC[C@@H]1OCCCC[C@H](C)Oc2ccc(NS(=O)(=O)c3ccc(F)cc3)cc2C(=O)N([C@H](C)CO)C[C@@H]1C	.	.	.	.	.	-6
CN1CCN(C(=O)C[C@@H]2CC[C@H]3[C@@H](COc4ccc(NC(=O)c5cccs5)cc4C(=O)N3C)O2)CC1	.	.	.	.	.	3
C[C@@H]1CN([C@@H](C)CO)S(=O)(=O)c2ccc(-c3cncnc3)cc2O[C@H]1CN(C)C(=O)C1CCC1	.	.	.	.	.	-4
O=C(Nc1ccccc1F)N1C[C@H]2[C@@H](c3ccccc31)[C@H](CO)N2C(=O)Cc1cccnc1	.	.	.	.	.	23
COc1ccc(C2CC(c3ccc(Cl)cc3)=NN2C(C)=O)cc1 (stereo unspecified)	13	41	-2	-2	-10	52*
CN(C)C(=O)C[C@@H]1CC[C@@H]2[C@H](COC[C@@H](O)CN2C(=O)C2CC2)O1	.	.	.	.	.	-5
Cc1cc(NC(=O)CSc2nc3c(cc2C#N)CCC3)no1	34*	67	3	-10	-10	26

Assay outcomes (PubChem)
